Compound activity: PubChem, National Center for Advancing Translational Sciences (NCATS)
Compounds with a hit are over-represented: about 9.5% of the library has one in this group of screens.
NPSR antagonist = antagonists of human neuropeptide S receptor cAMP signaling; Q6W5P4; CHO-NPSR cells, cAMP TR-FRET, antagonist mode; Potency, µM (titrated, usually from 38.3 µM), inactives show at the top dose activity change, negative = inhibition, hits mostly inhibitors; 1% of 220,000 active; further: nearly all actives have a fitted effect of over 50% in size
Target sequence (Q6W5P4 whole entry, looked up): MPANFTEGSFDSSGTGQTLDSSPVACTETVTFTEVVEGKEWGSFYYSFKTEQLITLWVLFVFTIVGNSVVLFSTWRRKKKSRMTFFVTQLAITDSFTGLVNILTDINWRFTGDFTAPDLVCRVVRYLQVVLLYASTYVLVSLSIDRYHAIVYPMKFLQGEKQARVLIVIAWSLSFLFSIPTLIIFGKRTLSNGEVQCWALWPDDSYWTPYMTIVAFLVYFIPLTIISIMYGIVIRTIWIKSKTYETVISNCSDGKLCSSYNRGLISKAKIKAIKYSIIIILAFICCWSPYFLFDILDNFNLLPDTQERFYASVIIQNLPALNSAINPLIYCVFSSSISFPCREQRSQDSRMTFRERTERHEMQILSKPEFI
HPGD inh = inhibitors of human 15-hydroxyprostaglandin dehydrogenase (HPGD); 4.3% of 150,000 active; purified HPGD, NADH fluorescence kinetic, PGE2 substrate; AID 894; P15428; Potency, µM, without a hit: at the highest dose activity change, negative = inhibition, actives largely listed as inhibitors; active means well fitted inhibition curve with a large enough effect, not every such curve was filed as active; inconclusive means small, poorly fitted or top-dose-only effect, or another doubt; inactive means no such curve, though single readings can be large or run the other way
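NADH formation kinetics: reaction with 30 uM PGE2 and 1 mM NAD+ (final), 20 nM enzyme, Tris-HCl pH 8 with Tween 20, after 15 min compound preincubation at room temperature. Fluorescence change, last versus first of five reads.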
Tau fibril FP = blocks human tau fibril formation measured by polarization. K18 P301L tau heparin fibrillization, Alexa594 FP, 6 h. Potency, µM (highest dose often 57.7 µM), inactives show top-dose activity, negative = inhibition, hits mostly inhibitors. 0.39% of 280,000 active. AID 1468; further: nearly all actives have a fitted effect of over 55% in size
Target sequence (P10636 561-689 P618L limits assumed): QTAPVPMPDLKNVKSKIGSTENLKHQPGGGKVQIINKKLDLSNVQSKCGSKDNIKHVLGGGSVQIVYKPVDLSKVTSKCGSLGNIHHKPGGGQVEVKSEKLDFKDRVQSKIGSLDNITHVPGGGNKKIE
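Steps: dispense K18 P301L tau (15 uM plus 0.24 uM Alexa 594 tracer, final) in pH 7 sodium acetate; add compound; add heparin (20 uM final); incubate 6 hr, 37 C; add ThT (30 uM final); after 1 hr ambient, read FP.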
Tau ThT inhib = blocks human tau fibril formation measured by thioflavin T; Potency, µM (series often up to 57.4 µM), without a hit: top-dose activity, negative = inhibition, actives largely listed as inhibitors; recombinant tau K18 P301L, heparin-induced fibrillization, ThT fluorescence; P10636; 2.1% of 270,000 active; further: nearly all actives have a fitted effect of over 55% in size
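Tau K18 P301L fragment (15 uM unlabeled plus 0.24 uM Alexa 594-labeled) in 100 mM sodium acetate pH 7 with compound, fibrillization induced by 20 uM heparin for 6 hr at 37 C. Thioflavin T (30 uM) added, fluorescence read after 1 hr (ex 450, em 510 nm).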
Tau fluor cs = counter-screen for tau fibril formation inhibitors | tau K18 P301L (four-repeat tau fragment) Alexa594 fluorescence, heparin fibrillization | Potency, µM (series often up to 57.7 µM), without a hit: at the top dose activity change, negative = decrease | 0.93% of 280,000 active | AID 1463; further: nearly all actives have a fitted effect of over 55% in size
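Human K18 P301L tau (15 uM unlabeled plus 0.24 uM Alexa 594-labeled, final) in 100 mM sodium acetate pH 7 was mixed with compound and 20 uM heparin and incubated 6 hr at 37 C.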
ALDH1A1 inh = ALDH1A1 (human) enzyme inhibition; Purified ALDH1A1, NADH fluorescence, propionaldehyde substrate; P00352; 7.3% of 220,000 active; Potency, µM (highest dose often 75.3 µM), without a hit: at the highest dose activity, negative = inhibition, most hits filed as inhibitors; active means well fitted inhibition curve with a large enough effect, not every such curve was filed as active; inconclusive means small, poorly fitted or top-dose-only effect, or another doubt; inactive means no such curve, though single readings can be large or run the other way;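 further: plate controls were no enzyme wells and a reference inhibitor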
An asterisk follows results filed as active; ? = inconclusive; nt = not tested or not shown; [ ] = dose if it differs, or a comment. Unless noted, the call rests on the fitted dose curve; in most records, active means well fitted curve in the direction sought with a large enough effect; inconclusive means small, poorly fitted or top-dose-only effect, or another doubt; inactive means no such curve, though single readings can be large; an effect the other way counts as inactive or inconclusive. Unless noted, on the % scale 0 is the no-effect control and ±100 the full control effect; potency means the concentration at half of the fitted maximal effect.

SMILES | NPSR antagonist | HPGD inh | Tau fibril FP | Tau ThT inhib | Tau fluor cs | ALDH1A1 inh
CCCCCCC(=O)Nc1nc(C)c(-c2csc(Nc3cc(OC)ccc3OC)n2)s1 | -22%[46.1 µM] | -13% | ? | ? | ? | -5%
Cc1cnc(CN(C)Cc2c(C(=O)N3CCc4ccccc4C3)nc3ccc(Cl)cn23)[nH]1 | 7% | nt | 11% | -12% | 10% | 18µM*
Cn1c(N2CCOCC2)nc(-c2ccccc2)c1-c1ccccc1 | -12%[46.1 µM] | ? | 10% | -9% | -20% | ?
COc1cccc([C@@H]2Oc3ccc(OC)cc3/C(=N/O[C@@H](C)CN3CCCCc4nc(C)c(C)cc43)[C@@H]2O)c1 | nt | nt | -2%[11.6 µM] | -16%[11.5 µM] | -19%[11.6 µM] | 10%[13.5 µM]
Cc1cc(C)c(OCCCCN(C)C)c(Br)c1 | 14% | nt | -1% | 1% | -1% | 22µM*
[O-]/C(=C(\C(=S)Nc1ccccc1F)[n+]1ccccc1)c1ccc(OC(F)F)cc1 | -32% | nt | -2% | nt | 7% | nt
Cc1ccccc1N1CCN(C(=O)c2ccccc2NC(=O)c2ccccc2C(=O)O)CC1 | -8% | nt | 2% | -13% | -7% | -5%
O=C(COC(=O)C1CC2C=CC1C2)NCCc1ccccc1 (stereo unspecified) | -4% | nt | 4% | -1% | 2% | ?
CCC1CCCCN1C(=O)c1sc2nc(C)nc(N(CC)CC)c2c1C (stereo unspecified) | -29% | nt | 5% | -11% | -4% | 1%
O=C(c1cc2c(s1)CCCCC2)N1CCN(c2ncccn2)CC1 | -22%[46.1 µM] | -12% | 8% | ? | -5% | 14µM*
O=S(=O)(c1ccccc1)c1nc(-c2ccco2)oc1NCCN1CCOCC1 | -23%[46.1 µM] | -18% | -17% | ? | ? | 14µM*
CCOC(=O)c1cc(CC)sc1/N=C/C1=C(O)CCCC1=O | 15% | -14% | ? | -16% | -14% | -9%
Cc1ccc(-c2nn(-c3ccccc3)cc2CN(Cc2ccccc2)C(=O)c2ccco2)o1 | ? | -27% | 0% | ? | -12% | 11µM*
O=C(NCCN1CCOCC1)c1cc2sccc2n1Cc1ccc(Cl)cc1 | -18%[46.1 µM] | 16µM* | ? | -21% | -26% | ?
COC(=O)/C(=C/c1ccco1)NC(=O)c1ccc(Br)o1 | -2% | nt | -3% | -14% | -6% | 20µM*
COc1ccc(-c2nc3cnc(Nc4cccc(OC)c4)nc3n(C)c2=O)cc1 | nt | nt | nt | nt | nt | 0%
CCCCN(C)CC(O)Cn1cc(/C=C/C(=O)c2ccc(OCC)cc2)c2ccccc21 (stereo unspecified) | nt | nt | -12% | 11µM* | ? | nt
COc1ccc(Br)cc1C1CC(=O)N2CN(C)CSC2=C1C#N (stereo unspecified) | -8%[46.1 µM] | 13µM* | ? | ? | -15% | 7.1µM*
CN(C)c1[nH]c(=O)c(C#N)c2c1CCN2Cc1ccccc1 | -17%[46.1 µM] | 13µM* | -3% | -16% | -14% | ?
CCOC(=O)C1=C(C)C(c2ccc(OC)cc2)NC(=O)N1 (stereo unspecified) | 7% | nt | 5% | -6% | -9% | 3%
COc1ccccc1N=C1SCC(=O)N1c1ccccc1OC | 5% | ? | -6% | 1% | -3% | 20µM*
CC1(C)CC(=O)C(C=Nc2ccc3c(c2)OCO3)=C(O)C1 | -12%[46.1 µM] | -23% | -3% | -11% | -8% | 13µM*
O=C(/C=C/c1ccc(O)c(O)c1)O[C@H](Cc1ccc(O)c(O)c1)C(=O)O | 17% | nt | ? | 13µM* | 14µM*[quencher] | nt
CC(C)c1ccc(NCCC(=O)c2cccs2)cc1 | -26% | -11% | 17% | ? | -23% | 2.8µM*
CN(C)S(=O)(=O)c1cccc(NC(=S)Nc2ccc3cn[nH]c3c2)c1 | 4% | nt | -3% | -13% | -11% | 22µM*
O=S(=O)(Nc1ccc(N=Nc2ccc(O)c3ccccc23)cc1)c1ccccc1 | ? | 32µM* | -3% | 1% | -10% | -1%
COC(=O)/C(C#N)=C/c1c[nH]c2ccccc12 | 7% | nt | -9% | -13% | -19% | -9%
